Records with an inconclusive call do not appear. Active and inactive are the calls of the source. Calls come from the whole dose curve; as a rule, active = well fitted activation curve with a large enough effect; inconclusive = small, poorly fitted or top-dose-only effect; inactive = no such curve, though single readings can be large or run the other way.
Potency is the fitted concentration of half-maximal effect.

Cellular tumor antigen p53 (Homo sapiens), sequence (P04637 whole entry, looked up): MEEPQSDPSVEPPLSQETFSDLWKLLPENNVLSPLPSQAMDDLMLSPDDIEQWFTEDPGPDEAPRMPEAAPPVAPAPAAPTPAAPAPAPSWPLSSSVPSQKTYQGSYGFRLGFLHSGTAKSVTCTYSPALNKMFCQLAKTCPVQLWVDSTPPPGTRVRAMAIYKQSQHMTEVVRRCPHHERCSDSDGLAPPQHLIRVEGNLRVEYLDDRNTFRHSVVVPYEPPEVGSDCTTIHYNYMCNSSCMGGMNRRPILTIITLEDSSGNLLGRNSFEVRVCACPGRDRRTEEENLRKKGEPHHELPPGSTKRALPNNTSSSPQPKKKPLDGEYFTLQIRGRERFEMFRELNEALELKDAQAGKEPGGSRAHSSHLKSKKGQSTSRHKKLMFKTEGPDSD

In this experiment the target is Cellular tumor antigen p53 (Homo sapiens) (UniProt P04637). Description: Primary qHTS for small molecule compounds that upregulate eGFP-tagged delta133p53alpha (in N-terminal) cells. (AID 2060322).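 For activation: cells pre-induced with doxycycline then dosed without doxycycline; series mostly up to about 56 µM; 0% = DMSO vehicle and 100% = reference activator.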 Note: nearly all actives have a fitted effect of over 75% in size. Conditions: NCI-H358 eGFP-delta133p53alpha fluorescence, 24 h; activation: hits give high values. In outline:
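NCI-H358 cells pre-induced 24 h with 10 ng/ml doxycycline for eGFP-delta133p53alpha, plated dox-free and exposed 24 h at 37C to titrated compounds. Fixed, Hoechst-stained; gated GFP peak intensity by laser scanning cytometry, normalized to DMSO (0%) and 57.5 uM 5-azacytidine (100%).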
(qHTS replaces the single test concentration by a dilution series.)
On to `CCOC(=O)N1CCC(n2c(=O)[nH]c3cc(Cl)ccc32)CC1`, for which the activation was -16.4% (inactive).

As for `O=C(C=Cc1cccc(S(=O)(=O)Nc2ccccc2)c1)NO`, the activation was 49% (inactive).

`COC(=O)N[C@H](C(=O)N1CCC[C@@H]1c1ncc(-c2ccc(-c3ccc(-c4cnc([C@@H]5CCCN5C(=O)[C@@H](NC(=O)OC)C(C)C)[nH]4)cc3)cc2)[nH]1)C(C)C`: the activation was 77.3% (inactive).

Consider `Nc1nnnn1-c1ccccc1`, for which the activation was 29.9% (inactive).

Regarding `CN(C)CCc1c[nH]c2ccc(Cn3cncn3)cc12`, the Potency was 21.7 µM (active).

On to `CCCCN1CCCC1C(=O)Nc1c(C)cc(C)cc1C` (stereo not given), for which the activation is 27.6% (inactive).

As to `COc1cc(C(=O)N2CCOCC2)cc(OC)c1OC`, the activation was 20.9% (inactive).

On to `CC(C)=CCC[C@@](C)(O)[C@H]1CC=C(C)CC1`, for which the activation was 18.6% (inactive).

Take `CC[C@H](C)[C@H](N)C(=O)O`: the activation was -22% (inactive).

For `CN1C(=O)CC(c2ccccc2)C1=O` (stereo not given), the activation was 10.7% (inactive).

As for `CN(C)c1cc(NC(=O)CNC(C)(C)C)c(O)c2c1C[C@@H]1C[C@H]3[C@H](N(C)C)C(=O)C(C(N)=O)=C(O)[C@@]3(O)C(=O)C1=C2O`, the activation was -7.92% (inactive).

For the compound `Nc1ccc(C(=O)Oc2ccccc2)c(O)c1`, the activation was -3.35% (inactive).

For `Cc1c(-c2cccc3c(CCCOc4cccc5ccccc45)c(C(=O)O)n(Cc4cccnc4)c23)c(COc2ccc(N3CCN([S+](=O)([O-])N(C)C)CC3)cc2)nn1C`, the activation was -39.2% (inactive).

`COc1ccc(CN(CCN(C)C)c2ncccn2)cc1`: the activation is 5.08% (inactive).

As for `O=C(c1ccco1)N1CCNCC1`, the activation was -10.9% (inactive).

The values above are taken from PubChem BioAssay (NCATS).
